Compounds without any hit were thinned out: in the full panel of roughly 79,000, 15% have a hit. Cut-off read from the data, not from the text of the source: active = growth inhibition above about 70%; inactive = the rest.
Assays:
[1] = NCI Yeast Anticancer Drug Screen. Data for the rad50 strain (AID 155);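 note: 0% = growth of vehicle-only cultures of the same strain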; settings: S. cerevisiae rad50 strain growth inhibition; at 50.0 µM; active compounds read high
In short: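 Genetically altered yeast (DNA repair pathway); compound treatment; growth inhibition vs vehicle ctrl.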

[2] = NCI Yeast Anticancer Drug Screen. Data for the mec2-1 strain (AID 157); settings: S. cerevisiae mec2-1 strain, at 50.0 µM, active compounds read high
In short: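 Compounds were applied to mec2-1 yeast cells. Their growth was then compared with that of vehicle-treated cultures to give growth inhibition.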

[3] = NCI Yeast Anticancer Drug Screen. Data for the sgs1 mgt1 strain (AID 161);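 note: 0% = growth of cultures given vehicle only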; settings: S. cerevisiae sgs1 mgt1 strain, at 50.0 µM, active compounds read high
In short: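 Growth of a repair-deficient yeast mutant was monitored after compound treatment and expressed as inhibition relative to vehicle-treated cultures.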

[4] = NCI Yeast Anticancer Drug Screen. Data for the cln2 rad14 strain (AID 165);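 note: 0% = growth equal to vehicle treated cultures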; settings: S. cerevisiae cln2 rad14 strain, at 50.0 µM, active compounds read high
In short: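 Strain: cln2 rad14 yeast, altered in cell cycle control and DNA damage repair. Read-out: growth inhibition vs vehicle.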

[5] = NCI Yeast Anticancer Drug Screen. Data for the bub3 strain (AID 167); settings: S. cerevisiae bub3 mutant strain, at 50.0 µM, active compounds read high
In short: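 Yeast carrying a defined mutation is treated with each compound, and growth is compared with that of vehicle-exposed cells to give inhibition.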

[6] = NCI Yeast Anticancer Drug Screen. Data for the mlh1 rad18 strain (AID 175); settings: S. cerevisiae mlh1 rad18 strain growth inhibition; at 50.0 µM; active compounds read high
In short: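 A repair-deficient yeast strain is exposed to test compound, and growth is scored relative to vehicle-treated controls.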

Measured: growth inhibition

Cn1cnc2cc(NCCO)c([N+](=O)[O-])cc2c1=O
inactive: [1] 11.1% | [2] 18.9% | [3] 4.5% | [4] 11.4% | [5] 24.4% | [6] 24.3%

COc1ccc(O)c(/C=N/NC(N)=S)c1
inactive: [1] 23.8% | [2] -24.8% | [3] -4.45% | [4] -115% | [5] -24.8% | [6] -11.4%

N=C(N)SCc1cn2ccccc2n1
inactive: [1] -37% | [2] -30.5% | [3] -62.7% | [4] 1.35% | [5] -27.6% | [6] -50.8%

Nc1ncnc2c1[nH]c(=O)n2-c1ccccc1
inactive: [1] -46.6% | [2] -30.5% | [3] -16.6% | [4] -1.3% | [5] -17.1% | [6] -6.9%

CC1C(c2ccccc2)=NN(C)c2ccccc21 (stereo not drawn)
inactive: [1] 19.6% | [2] 0.6% | [3] 3.7% | [4] -28.1% | [5] 8.45% | [6] 21.8%

CCc1ccc(N=Cc2cc(OC)c(OC)c(OC)c2)cc1
inactive: [1] -4.2% | [2] 16.4% | [3] 29.4% | [4] 4.75% | [5] 14.2% | [6] -6.45%

OCC1C2C=CC(C3C=CC32)C1CO (stereo not drawn)
inactive: [1] 8.4% | [2] -9.8% | [3] -5.7% | [4] -89.7% | [5] -1.6% | [6] 4.25%

O=S(=O)(O)CCCCO
inactive: [1] 4.4% | [2] -29.9% | [3] 0.9% | [4] 22.2% | [5] 6.15% | [6] 10.2%

OCC1CCCC1
inactive: [1] 12.3% | [2] -18.4% | [3] -0.05% | [4] -2.95% | [5] -1.5% | [6] 9.7%

N=c1nc(N)ss1
inactive: [1] 15.8% | [2] 5.85% | [3] 16.4% | [4] -31.6% | [5] 21.7% | [6] 44%

CN(CN(C)/N=C/c1cccc([N+](=O)[O-])c1)/N=C\c1cccc([N+](=O)[O-])c1
inactive: [1] -0.05% | [2] -11.6% | [3] -2.9% | [4] -40.9% | [5] 4.95% | [6] -14.3%

CNc1cc2oc(=O)cc(C)c2cc1C
inactive: [1] 19.8% | [2] -12.5% | [3] 6.8% | [4] 3.6% | [5] 14.2% | [6] 10.4%

CN(C)N1C(=O)c2ccccc2NC1c1ccccc1 (stereo not drawn)
inactive: [1] -19.2% | [2] -1.35% | [3] 29.6% | [4] 2% | [5] 18.9% | [6] 5.15%

CC(C)CCCC(C)C1CCC2C3C(=O)C=C4CC(OC(=O)CCC(C)C)CCC4(C)C3CCC12C (stereo not drawn)
inactive: [1] -0.05% | [2] 11.9% | [3] 25.3% | [4] 19.8% | [5] -0.55% | [6] 0.25%

C=CCOC(=O)c1ccccc1O
inactive: [1] 12.9% | [2] -12.1% | [3] -13.3% | [4] -0.9% | [5] -21.2% | [6] 12.8%

O=C1/C(=C/c2ccc(O)cc2)CCc2ccc([N+](=O)[O-])cc21
inactive: [1] -10.3% | [2] -1.15% | [3] 9.45% | [4] 13.8% | [5] -0.8% | [6] -55.4%

CSC(=N\N=C\c1c(F)cccc1Cl)/N=C/N(C)C
inactive: [1] 8.7% | [2] -4.1% | [3] 12.7% | [4] 14.8% | [5] -2.85% | [6] 4%

CC1C=CCC2C(=O)OC(=O)C12 (stereo not drawn)
inactive: [1] 10.3% | [2] -1.65% | [3] -4.65% | [4] -3.8% | [5] -0.75% | [6] 15.6%

C=C1C(=O)O[C@@H]2/C=C(\C)CC/C=C(/C)CC[C@@H]12
inactive: [1] 45.8% | [2] 52.2% | [3] 61.6% | [4] 32.8% | [5] 54.4% | [6] 58.1%

[O-][n+]1cccc(CO)c1
inactive: [1] -17.9% | [2] -47.9% | [3] -25.1% | [4] 6.05% | [5] -15% | [6] -4.35%

CCCCCC(O)c1ccccc1 (stereo not drawn)
inactive: [1] 22.7% | [2] -15.1% | [3] 11.2% | [4] -6.8% | [5] -7.1% | [6] 17.5%

COc1ccc(-c2cc(-c3ccccc3)n[nH]2)cc1
inactive: [1] 24% | [2] 27.7% | [3] 43.8% | [4] -13.9% | [5] 47.9% | [6] 33.4%

Cc1cc(Cl)ccc1OCCCC(=O)NC(Cc1c[nH]c2ccccc12)C(=O)O (stereo not drawn)
inactive: [1] 3.35% | [2] 2.9% | [3] 17.7% | [4] 22.4% | [5] -2.4% | [6] 9.35%

COc1ccc(-n2c(=O)c(N=Nc3ccc(Cl)cc3)c(O)n(-c3ccc(I)cc3)c2=S)cc1
inactive: [1] 49.8% | [2] 5.45% | [3] 33.4% | [4] -3.7% | [5] 0.8% | [6] 22.4%

CC(=O)OCCC(=O)Nc1cc([N+](=O)[O-])ccc1OCc1ccccc1
inactive: [1] 7.05% | [2] 1.6% | [3] -6.45% | [4] -3.8% | [5] 3.65% | [6] -16%

Nc1cc(Cl)nc(N)n1
inactive: [1] -12.2% | [2] -16.4% | [3] 9.9% | [4] 0.1% | [5] -5.4% | [6] 17.6%

CC(C)(C)c1cc2ccc(C(N)=O)cc2c(=O)[nH]1
inactive: [1] -23.7% | [2] -29.8% | [3] -1.65% | [4] 1.2% | [5] -8.8% | [6] -4.95%

Cc1ccc(-c2cc(=O)c3cc(C)c(C)c(C#N)c3o2)cc1
inactive: [1] -10.2% | [2] -5.75% | [3] -13.8% | [4] -1.7% | [5] -22.4% | [6] 6.45%

CC1OC(OC2C(O)CC(OC3C(O)CC(OC4CCC5(C)C(CCC6C5CCC5(C)C(C7=CC(=O)OC7)CCC65O)C4)OC3C)OC2C)CC(O)C1O (stereo not drawn)
inactive: [1] 7.6% | [2] 2.4% | [3] -17.5% | [4] 16.8% | [5] 6.65% | [6] 27.2%

Cc1ccc2c(c1)[nH]c(=S)n2C=C(C#N)C#N
inactive: [1] -23.6% | [2] -42.4% | [3] -1.1% | [4] 0.75% | [5] -0.55% | [6] -5.15%

CCCOC(=O)c1ccccc1Cl
inactive: [1] 31.1% | [2] 22.5% | [3] 23.1% | [4] 13.4% | [5] 11.6% | [6] 24.1%

COc1ccc(C(=O)CC(c2ccccc2)[C@H]2C(c3ccc(OC)cc3)=Nc3c(nc(SC)n(C)c3=O)NC2c2ccccc2)cc1 (stereo partly drawn)
inactive: [1] 16.8% | [2] 7.55% | [3] 20.6% | [4] 12.7% | [5] -0.35% | [6] 19.2%

CCCCS(=O)(=O)CCC(N)C(=O)O (stereo not drawn)
inactive: [1] -3.45% | [2] -9.45% | [3] 2.6% | [4] -36.2% | [5] -4.75% | [6] -11.5%

Cc1cc(OCCN(C)C)cc(C)c1Cl
inactive: [1] -2% | [2] -0.75% | [3] 25.1% | [4] 37.6% | [5] -16.9% | [6] 8.8%

Nc1nc(SCC(=O)O)nc(N)c1N=Nc1ccc(S(=O)(=O)NC(=O)c2ccccc2)cc1
inactive: [1] 7.3% | [2] 5.75% | [3] -7.4% | [4] -0.3% | [5] 0.1% | [6] 15.6%

CN(C)CCNC(=O)Cn1cnc2cccc([N+](=O)[O-])c2c1=O
inactive: [1] 34.5% | [2] 17% | [3] 4.85% | [4] 20.6% | [5] 20.9% | [6] -34.6%

C[N+](C)(C)/N=C/c1ccc(O)c(O)c1
inactive: [1] -48.2% | [2] -23.8% | [3] -15.3% | [4] -16% | [5] -14.9% | [6] -13.8%

CC1(C)CCC2(CC1)CC[N+](C)(CCC[N+](C)(C)C)CC2
inactive: [1] -26.6% | [2] -8.4% | [3] -10.8% | [4] -11.8% | [5] 8.7% | [6] -11.2%

Reference: PubChem BioAssay (NCI)
